Source: PubChem BioAssay (several laboratories)
NadD block = inhibitors of S. aureus NadD, primary screen, biochemical, colorimetric, uHTS; Nicotinate-nucleotide adenylyltransferase NadD (Staphylococcus aureus N315); purified NadD enzyme, colorimetric absorbance read-out; inhibition, % at 20 µM; 360,000 compounds, 0.78% hits; AID 602399, 2012; in the data active means inhibition above about 26%
Mot1-301 SUMO = yeast Mot1-301 growth rescue at high temperature, primary screen, SUMOylation pathway inhibitor project, S. cerevisiae, ATP luminescence, 38.5C; S. cerevisiae Mot1-301 growth rescue; percent above DMSO median, 100 means doubled; growth rescue, % at 18.8 µM; AID 2716, 2010; 320,000 compounds, 1% hits;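 active means every valid replicate shows activation above 250% relative to neutral control wells; inactive means the rest, any valid replicate at or below 250%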
Calb FLC = C. albicans growth inhibition with fluconazole, primary screen, CaCi-2 strain, Alamar Blue fluorescence; growth inhibition, % (no concentration beside the values); C. albicans CaCi-2 (fluconazole-resistant clinical isolate) + fluconazole, 48 h; 300,000 compounds, 0.57% hits;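 active means growth inhibition above about 58% in most replicates, limit read from the data, passing the limit was not always enough; inconclusive means exactly half the replicates above a set limit; inactive means most replicates below a set limit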;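 further: all wells also contain fluconazole at 8 µg/ml as a sub-toxic cotreatment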
ATG4B inhibitor = ATG4B protease inhibitors, primary screen, biochemical, fluorescence, uHTS | Cysteine protease ATG4B (Homo sapiens), Q9Y4P1 | ATG4B cleavage of LC3-PLA2, NBD-HPC fluorescence, 1 h | inhibition, % at 8.33 µM | 340,000 compounds, 0.51% hits | AID 504462, 2011; in the data active means inhibition above about 40%
Target sequence (Q9Y4P1 whole entry, looked up): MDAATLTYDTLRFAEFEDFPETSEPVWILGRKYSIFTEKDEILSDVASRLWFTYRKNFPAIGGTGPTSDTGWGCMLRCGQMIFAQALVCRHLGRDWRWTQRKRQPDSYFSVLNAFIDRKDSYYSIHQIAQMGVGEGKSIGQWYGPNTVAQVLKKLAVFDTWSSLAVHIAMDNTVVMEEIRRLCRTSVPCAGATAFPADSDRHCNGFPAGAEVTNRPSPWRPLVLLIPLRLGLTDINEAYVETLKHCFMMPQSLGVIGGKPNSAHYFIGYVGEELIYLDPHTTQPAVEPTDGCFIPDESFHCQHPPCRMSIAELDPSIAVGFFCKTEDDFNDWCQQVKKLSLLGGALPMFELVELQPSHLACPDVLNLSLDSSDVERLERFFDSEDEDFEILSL
FAS TE block = FAS thioesterase domain inhibitors, primary screen, biochemical, fluorescence intensity, uHTS; recombinant FAS-TE, OMFH fluorogenic substrate, fluorescence endpoint; Fatty acid synthase (Homo sapiens), P49327; 360,000 compounds, 0.67% hits; inhibition, % at 15 µM; AID 602261, 2012;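 active means compounds whose normalised, plate-corrected inhibition of enzyme fluorescence in the single-dose primary screen is 50% or more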
Hits are given with their value; n = inactive; u = inconclusive; x = no result given; + = active, no number; ! = a repeat was not active. The list is not random: actives were taken first. Their share in the collection is about 3.1%.

SMILES	NadD block	Mot1-301 SUMO	Calb FLC	ATG4B inhibitor	FAS TE block
CCC(=O)NC(/C=C/c1ccccc1)c1cc([N+](=O)[O-])c2cccnc2c1O (configuration not stated)	x	n	n	x	x
COc1ccc(S(=O)(=O)N2CC(=O)Nc3ccccc32)cc1C	n	n	n	n	n
O=[N+]([O-])c1cc2c(cc1/C=N/Nc1nc(N3CCCC3)nc(N3CCCC3)n1)OCO2	n	n	n	n	n
CCOC(=O)c1cc2c(=O)n3ccccc3nc2n(CCOC)c1=NC(=O)c1ccncc1	n	n	114	n	n
CCCCC[C@@H]1C=C(C(=O)O)[C@H](c2ccc(CC)cc2)N1S(=O)(=O)c1ccc(C)cc1	n	354.1	x	n	n
COc1ccc(OCCOc2ccc(/C=C3\C(=N)N4N=C(C)SC4=NC3=O)cc2)cc1	68	n	x	n	n
COc1ccccc1C(=O)NNC(=S)NC(=O)c1cc(OC)c(OC)c(OC)c1	n	n	105.2	n	n
CCOC(=O)C1CCN(CCC(=O)Nc2ccc(F)cc2)CC1	n	n	106.9	n	n
CC1Nc2ncnc(N3CCc4ccccc4C3)c2N(Cc2ccc(Br)cc2)C1=O (configuration not stated)	45.3!	n	n	n	n
CN1C(C(=O)NCc2cccc(C(F)(F)F)c2)CC2Cn3c(nc4cc(Cl)c(Cl)cc43)C21 (configuration not stated)	n	277.1	n	n	n
COc1cc2c(cc1OC)C1(Nc3c-2c(-c2ccccc2)nn3-c2ccccc2)C(=O)Nc2ccccc21 (configuration not stated)	39.8	n	n	n	n
COc1ccc(C(=O)NC(=S)NNC(=O)c2cnccn2)cc1	n	n	118.4	n	n
COc1ccc(C(=O)NNC(=S)NC(=O)c2cccc([N+](=O)[O-])c2)cc1	n	n	81	n	n
CCOC1=CC2=C(C(=O)C(Cl)=CC2=O)[C@@H]2CN(S(=O)(=O)c3ccc(C)cc3)[C@@H](c3ccccc3)[C@H]12	37.3	x	x	x	n
NS(=O)(=O)c1ccc(N=Nc2c(O)c(C(=O)O)cc3ccccc23)cc1	31	n	n	n	n
CCN(CC)c1ccc(/C=N/NC(=O)CNC(=O)C2COc3ccccc3O2)c(O)c1 (configuration not stated)	n	n	89	n	n
COc1ccc(N2CCN(C(=O)COC(=O)c3ccco3)CC2)cc1	n	n	n	n	n
CCC(C)(C)n1nnnc1C(C(C)C)N(CCN1CCOCC1)Cc1cc2cccc(C)c2[nH]c1=O (configuration not stated)	n	n	n	n	n
COCCNCc1ccccc1[N+](=O)[O-]	n	n	x	n	n
O=C(NNc1ccc(-c2csnn2)cc1)c1cc(Cl)cc(Cl)c1	n	283.2	n	n	n
c1ccc(-c2sc3ccccc3c2-c2ccc(OCCN3CCOCC3)cc2)cc1	n	407	x	n	n
COc1ccccc1OCCNC(=O)C1CC(=O)N(c2ccc3c(c2)OCCO3)C1 (configuration not stated)	n	n	n	n	n
N/C(Cc1ccc(Cl)cc1Cl)=N\OC(=O)c1ccccc1	n	n	118	n	n
CN(CC(=O)Nc1ccc(Cl)c(C(F)(F)F)c1)C(=O)c1ccccc1SCC(=O)N1CCCC1	n	x	x	n	n
Cn1nccc1C(=O)N1CCN(c2ncccn2)CC1	n	336	n	n	n
SMILES	NadD block	Mot1-301 SUMO	Calb FLC	ATG4B inhibitor	FAS TE block
C=CCNc1nc(Nc2ccc(OC)c(OC)c2)c2sc(-c3ccccc3)cc2n1	n	x	x	x	n
CCN1C(=O)[C@H]2[C@@H](c3ccc(C)cc3)N[C@]3(CCCN(Cc4ccccc4)C3=O)[C@H]2C1=O	n	x	x	x	n
CC(=O)c1c(C)[nH]c(C(=O)OC(C)C(=O)Nc2ccc(C)c(S(=O)(=O)N3CCOCC3)c2)c1C (configuration not stated)	n	n	x	n	n
O=C(COc1ccc(Cl)cc1)Nc1ncc([N+](=O)[O-])s1	n	x	98	n	n
COc1ccc(C2OCC(C)(C)CO2)cc1OC	n	x	x	n	n
CN(C(=O)c1cc(-c2cccs2)nn1-c1ccccc1)C1CCS(=O)(=O)C1 (configuration not stated)	n	x	x	x	n
C=CCn1cc(C(=O)NCCCN(CC)CC)c(=O)c2cc(S(=O)(=O)N3CCC(C)CC3)ccc21	n	n	n	n	n
O=C(CSCc1ccccc1)Nc1cc([N+](=O)[O-])ccc1F	n	n	n	n	n
COc1ccccc1CNC(=O)COC(=O)c1ccc(NC(N)=O)cc1	n	325	n	n	n
O=C(Nc1cccc2ccccc12)c1ccc([N+](=O)[O-])o1	n	n	86	n	n
COc1cc([N+](=O)[O-])cc(/C=N/NC(=O)c2ccc(NC(=O)c3ccc(C)cc3)cc2)c1O	82.4	x	101.8	n	n
Cc1ccc2oc(-c3cccc(NC(=O)Cn4cnc5c(=O)n(C)c(=O)n(C)c54)c3)nc2c1	x	x	122	x	x
Cc1ccccc1C(=O)NNC(=S)NC(=O)c1ccc(Cl)cc1Cl	n	n	91.4	n	n
OCC1OC(n2cnc3c(NCCc4ccccc4)ncnc32)C(O)C1O (configuration not stated)	n	316.9	n	n	n
Cc1ccc([C@@H]2CC=C(C(=O)O)[C@H](c3cccc(Cl)c3)N2S(=O)(=O)c2ccccc2C)cc1	n	294.9	x	n	n
Cc1cc(=O)[nH]c(NN=Cc2cc(Br)ccc2O)n1	n	x	x	n	n
COc1ccc(CNC(=O)c2cc(=O)c3ccc(C)c(C)c3o2)cc1	n	n	n	n	n
C[C@H](CO)N1C[C@H](C)[C@@H](CN(C)C(=O)Nc2ccc(C(F)(F)F)cc2)Oc2c(NC(=O)Nc3ccc4c(c3)OCO4)cccc2C1=O	n	n	x	n	75
O=C(NCCCN1CCN(c2ccccc2F)CC1)C1CCN(S(=O)(=O)c2cccs2)CC1	n	n	n	n	n
O=C1N/C(=N\N=C\c2cccs2)SC1Cc1cccc(Cl)c1 (configuration not stated)	n	n	n	n	n
C[C@H]1CN([C@@H](C)CO)C(=O)c2cccc(NC(=O)Nc3ccc(C(F)(F)F)cc3)c2O[C@@H]1CN(C)Cc1ccc(Cl)c(Cl)c1	n	n	x	n	77.2
CCC(C)c1ccc(O)c(NC(=S)NC(=O)c2cccnc2)c1 (configuration not stated)	n	n	81.8	n	n
COc1ccc(C(=O)NNc2ccccc2)cc1OC	n	n	106	n	n
O=C(C1CCN(c2ncnc3c2nc2n3CCCCC2)CC1)N1CCN(c2ccccc2F)CC1	n	n	n	n	n
O=C(CCCCCNC(=O)N1CCn2c1nc1ccccc12)NCc1ccc(F)cc1	n	n	n	n	n
COc1cccc(C2C(C(=O)c3cc4ccccc4o3)=C(O)C(=O)N2c2cc(C)on2)c1OC (configuration not stated)	n	n	78	n	n
COc1ccc(-c2csc(C(C)(NC(C)=O)c3ccccc3)n2)cc1 (configuration not stated)	n	x	x	x	n
O=C(NCc1ccccc1)C(=O)NCC1CCCN1S(=O)(=O)c1cccs1 (configuration not stated)	n	n	n	n	n
CCCCCC(=O)NNC(=S)NC(=O)c1cccc([N+](=O)[O-])c1	n	n	85	n	n
